# A selection: hits, their analogues and other compounds. The true share with any hit is near 2.1%.
# aSyn rescue: qHTS of alpha-syn Inhibitors; Potency, µM (titrated, usually from 46.1 µM), for inactives: at the highest dose growth rescue (activation), most hits filed as activators; AID 652106, 2013; actives 0.14% (n = 370,000); Yeast expressing alpha-synuclein, growth rescue, BacTiter-Glo, 24 h; further: % of control where 0% means no effect; nearly all actives have a fitted effect of over 65% in size
#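 Readout is rescue of growth in alpha-synuclein-expressing yeast, so inhibitors of toxicity appear as activators. Growth after 24 hr at 30 deg C in galactose medium is quantified by luminescence.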
# TDP43 rescue: qHTS of TDP-43 Inhibitors. TDP-43 expressing yeast growth rescue, BacTiter-Glo, 24 h. actives 1.8% (n = 410,000). Potency, µM (highest dose often 46.1 µM), without a hit: top-dose growth rescue (activation), usual class: activators; further: % of control where 0% means no effect; nearly all actives have a fitted effect of over 50% in size
#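 Galactose-induced TDP-43 yeast, OD600=0.02, compound pinned; 24 hr, 30 deg C; BacTiter-Glo luminescence for growth. Inhibitors of TDP-43 toxicity read as activators.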
# FUS yeast rescue: qHTS for Suppressors of FUS Proteinopathy: Primary screen using FUS-linked yeast assay; Potency, µM (series often up to 76.6 µM), actives largely listed as activators; S. cerevisiae FUS-expressing, growth rescue, OD600, 24 h; actives 0.24% (n = 390,000);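 further: plate controls were DMSO vehicle for no effect and reference control for full effect; nearly all actives have a fitted effect of over 55% in size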
#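 Toxicity suppression screen in FUS-yeast. Cells induced with 2% galactose, starting OD 0.005, treated 24hr at 30C with compounds at multiple final concentrations; growth by OD600.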
# Abeta rescue: qHTS for compounds that reverse cellular toxicity of Amyloid beta (A-beta) peptide in yeast: Primary Screen; Potency, µM (series often up to 46.1 µM), actives largely listed as activators; AID 1347071, 2019; actives 0.063% (n = 410,000); yeast expressing A-beta42, growth rescue, OD600, 48 h; response scale: 0% DMSO, 100% iron-clioquinol control; further: nearly all actives have a fitted effect of over 55% in size
#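 Yeast growth medium received pinned compounds, then yeast cells expressing toxic A-beta were added; plates incubated at 30 C for 48 hr. Growth read as absorbance at 600 nm, normalized to DMSO and equimolar FeCl3 plus clioquinol controls.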
# Numbers without * were called inactive; i = inactive; ? = inconclusive; . = no result shown; ! = a repeat was not active; [ ] = another dose, or the depositor's remark. The call rests on the fitted dose curve; in most records, active means well fitted curve in the direction sought with a large enough effect; inconclusive means small, poorly fitted or top-dose-only effect, or another doubt; inactive means no such curve, though single readings can be large; an effect the other way counts as inactive or inconclusive. Potency means the concentration at half of the fitted maximal effect.
SMILES,aSyn rescue,TDP43 rescue,FUS yeast rescue,Abeta rescue
O=C(O)CC1CC(O)CCC1=O (stereo not drawn),-1%,3%,i,i
Cc1cc(C(=O)CSc2cccc[n+]2[O-])c(C)n1-c1ccc(OC(F)F)cc1,-7%,14µM*,i,i
O=C(c1c(Cl)nc2sccn12)N1CCN(c2cccc(Cl)c2)CC1,-1%,14µM*,i,i
S=C1SCCCN1Cc1ccc(Cl)cc1,2%,11µM*,i,i
CSc1nc2ccc(NS(=O)(=O)c3c(Cl)cccc3Cl)cc2s1,24%,10µM*,.,i
CC(OC(=O)c1ccc2c(c1)OCO2)C(=O)NC1CCCCC1 (stereo not drawn),18%,12%,i,i
CN(C)S(=O)(=O)Oc1ccsc1C(=O)Nc1ccc(Br)cc1,10%,13µM*,i,?
CCCCN1CCS(=O)(=O)N(Cc2ccc(Cl)cc2)C(C(=O)OC)C1 (stereo not drawn),.,.,i,.
O=C(C1CCCN1S(=O)(=O)c1ccc(Br)s1)N1CCc2ccccc2C1 (stereo not drawn),.,.,i,.
CCCn1c(NC(=O)c2ccc(F)cc2)nc2ccccc21,1%,0%,i,i
O=C(NCCc1ccccc1)c1nn(-c2ccccc2Cl)nc1CO,.,35µM*,i,i
COc1ccc2c(c1OC)C(=O)N1N=C(c3ccc(Br)cc3)CC21 (stereo not drawn),0%,20µM*,i,i
CC1(C(=O)Nc2ccc3c(c2)OCO3)CCN1C(=O)C1(c2ccc(Cl)cc2)CC1 (stereo not drawn),2%,0%,?,i
CCN(CC)c1ccc2c(C)c(Cl)c(=O)oc2c1,-5%,-11%[9.22 µM],i,i
Nc1cc(C(=O)c2ccccc2)ccc1[N+](=O)[O-],0%,8.9µM*,i,i
Cc1ccc(-c2nnc(Sc3nc4ccccc4o3)c3ccccc23)cc1,5%,-3%,i,i
N/C(Cc1ccc([N+](=O)[O-])cc1)=N\OC(=O)c1cccc(Br)c1,-73%,-93%,i,i
COc1ccc(O)c(-c2cc(-c3ccccc3Cl)[nH]n2)c1,-15%,18µM*,i,i
CCN(C(=O)Cn1ncc2c1-c1cc(C)ccc1OC2)c1cc(Cl)ccc1OC,.,0%,i,i
O=C(N/N=C/c1ccccc1C(=O)O)c1cccc(S(=O)(=O)N2CCCCC2)c1,5%,-4%,i,i
O=C1C=CC2(O[C@H](c3ccccc3)[C@@H](c3ccccc3)O2)[C@H](Sc2ccccc2O)C1,-76%,?,.,i
COc1ccc(C(=O)Nc2cccc(N(C)S(C)(=O)=O)c2)cc1OC,0%,-1%,i,i
Cc1cc(C)c2ccc(NN)nc2c1O,-2%,5%,i,i
CCOC(=O)c1cc(-c2ccccc2)n(CCC(=O)NC2CCCCC2)c1C,.,-6%,i,i
Oc1c(Br)cc(Br)cc1CNc1cccc2cccnc12,?,18µM*,i,i
SMILES,aSyn rescue,TDP43 rescue,FUS yeast rescue,Abeta rescue
CCCC(=O)N1CCN(c2nc3ccc(CC)cc3s2)CC1,3%,?,i,i
CC(C)(C)C(c1nc2ccccc2[nH]1)n1c(-c2cc(Cl)cc(Cl)c2)nc2ccccc21 (stereo not drawn),-8%,35µM*,i,?
CC(=O)Oc1ccc2nc(/C=C/c3ccc(C=O)cc3)oc(=O)c2c1,-11%,-7%,i,i
Cn1cc(C(C[N+](=O)[O-])c2ccccc2)c2ccccc21 (stereo not drawn),12%,13µM*,i,i
Cc1ccc(C2=CC(c3ccc(C)cc3)n3ncnc3N2)cc1 (stereo not drawn),?,16µM*,i,?
O=C(Cc1ccccc1F)Nc1nc(-c2cccs2)cs1,-10%,13µM*,i,i
CC(=O)Oc1ccc2nc(/C=C/c3ccccc3)oc(=O)c2c1,0%,3.5µM*,i,i
O=C(CSc1nc2ccccc2c2c1CCCC2)N1CCOCC1,?,10µM*,i,i
O=C1ON=C(c2ccccc2)/C1=C/c1ccc(OS(=O)(=O)c2ccccc2)cc1,6%,13µM*,.,i
COc1cc(CCC(N)c2cccc(O)c2)cc(OC)c1OC (stereo not drawn),-3%,10%,.,i
COc1ccc(CNC(=O)c2c(C)oc3c2C(=O)c2ccccc2C3=O)cc1,3%,?,i,i
O=Cc1cccc(OCc2cccc3ccccc23)c1,-1%,14µM*,i,i
CN(Cc1ccccc1)C(=O)CSc1c2c(nc3ccc(Cl)cc13)CCCC2,.,20µM*,?,i
COc1cc2ccccc2cc1C(=O)N1CCN(c2nc3c(F)cc(F)cc3s2)CC1,.,16µM*,?,i
O=C(NCCN1CCOCC1)C(=O)NCC1OCCN1S(=O)(=O)c1ccc(Cl)cc1 (stereo not drawn),-15%,17%,i,i
CCCCNC(=O)c1cc(-c2ccc(OC)cc2)nc2n[nH]c(-c3cccc([N+](=O)[O-])c3)c12,.,16%,i,i
CC1=C(C(=O)N2CCN(c3cccc(Cl)c3)CC2)C2(CCCCC2)OC1=O,.,14%,i,i
Clc1ccc2c(c1)c1cc(Cl)ccc1n2CN1CCOCC1,-25%,6.3µM*,i,i
Cc1c(-c2ccccc2)sc2nc[nH]c(=S)c12,-4%,16µM*,i,?
CCCCC(=O)NNC(=S)NC(=O)CCC,25µM*,-4%,i,?
CCCCC(=O)NC(=S)Nc1cc([N+](=O)[O-])ccc1OC,-15%,7.1µM*,i,i
COc1cc(C(=O)Nc2ccc3oc(-c4ccc(C)c(Br)c4)nc3c2)cc(OC)c1OC,.,10µM*,i,i
Cc1cccc2c(=O)c(-c3ccc4c(c3)OCO4)c(NC(=O)c3ccco3)oc12,2%,16µM*,i,i
Cc1ccc(NC(=O)c2cc(C)nn2-c2ccccc2)cc1,2%,18µM*,i,i
CCCCN=C(N)NC(=O)OCc1ccccc1,.,.,i,.
O=C(CSc1ccc(F)cc1)NCCSc1ccccc1,6%,13µM*,i,i
CCOC(=O)N1CCN(c2c(-c3ccc(C(C)C)cc3)c(=O)c2=O)CC1,0%,20µM*,i,i
C=C(C)CNC(=S)NN=C1c2ccccc2-c2ccccc21,-3%,8%,i,i
Cc1ccc(-c2csc3ncnc(N4CCN(C(=O)c5ccco5)CC4)c23)cc1,3%,?,.,i
c1ccc2oc(-c3csc(NCC4CCCO4)n3)cc2c1 (stereo not drawn),-2%,11µM*,i,i
